Whole data set: some 3,200 compounds, median “TSA(without NAD+) / Primary screening (TSA) / delta Tm (K)” near -0.07, cut for the highest 2% near 0.37. For the sample, the highest values were picked, then their nearest neighbours and some compounds at random.
What follows are compounds tested against NAD-dependent deacetylase Sirtuin 1 (human, UniProt Q96EB6) (assay: primary screen, delta tm). Details: 10 µM.
Parameters: single well (n = 1)
Method: A total of 3,192 compounds extracted from the proposed lists were first screened by thermal shift assay (TSA), which determined a melting temperature shift (ΔTm) of Sirtuin 1 upon the addition of a test compound at a concentration of 10 µM (n = 1) with primary hit criteria of ΔTm > 0.45 K or ΔTm < −1.5 K. Primary hits (48 compounds) were retested in the same assay at three concentrations (5, 10, 20 µM, n = 4) for hit confirmation and for dose-dependency check. Secondary hits (41 compounds) were checked their selectivity for Sirtuin 1 based on counterscreening on unrelated protein targets (bovine carbonic anhydrase (CA) and recombinant SH2 domain of hABL1 kinase (ABL1)) at three different concentrations (5, 10, 20 µM, n = 4), which yielded 38 hit compounds, hereafter referred to as TSA hits. The TSA screening above was conducted in the absence of NAD+.

NAD-dependent deacetylase Sirtuin 1, sequence (Q96EB6 2-747 limits assumed): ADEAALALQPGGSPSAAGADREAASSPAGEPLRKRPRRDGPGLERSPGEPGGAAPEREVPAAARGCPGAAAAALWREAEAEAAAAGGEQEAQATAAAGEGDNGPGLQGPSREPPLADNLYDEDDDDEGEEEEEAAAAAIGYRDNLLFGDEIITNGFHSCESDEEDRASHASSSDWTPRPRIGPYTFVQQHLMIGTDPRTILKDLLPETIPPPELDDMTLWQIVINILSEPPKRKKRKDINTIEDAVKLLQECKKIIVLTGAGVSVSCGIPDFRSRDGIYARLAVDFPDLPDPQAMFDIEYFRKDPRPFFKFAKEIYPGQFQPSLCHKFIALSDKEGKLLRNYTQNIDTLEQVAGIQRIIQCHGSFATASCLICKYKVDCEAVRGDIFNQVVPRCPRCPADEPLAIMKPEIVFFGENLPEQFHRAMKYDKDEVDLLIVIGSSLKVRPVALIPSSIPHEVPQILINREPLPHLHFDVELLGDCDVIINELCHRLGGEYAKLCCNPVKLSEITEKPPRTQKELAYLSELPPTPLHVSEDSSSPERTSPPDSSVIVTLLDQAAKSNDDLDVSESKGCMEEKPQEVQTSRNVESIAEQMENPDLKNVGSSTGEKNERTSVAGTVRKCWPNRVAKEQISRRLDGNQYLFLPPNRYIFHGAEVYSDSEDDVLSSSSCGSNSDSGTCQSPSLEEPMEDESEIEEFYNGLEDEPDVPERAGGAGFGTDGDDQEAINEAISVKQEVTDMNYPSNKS

Compound | TSA(without NAD+) / Primary screening (TSA) / delta Tm (K)
COc1cc(/C=N/NC(=O)c2cc3c(s2)CCCC3)ccc1OS(=O)(=O)c1cc(C)ccc1C | 0.32
COc1ccc(N(C)S(=O)(=O)c2cccc(C(=O)Nc3ccc(Br)cc3)c2)cc1 | 0.36
NC(=O)Cn1cnc2c(cnn2-c2ccccc2)c1=O | -0.08
NC(=O)c1c(NC(=O)C2CCN(c3ncc(C(F)(F)F)cc3Cl)CC2)sc2c1CCC2 | 0.39
Cc1ccc(N(C)S(=O)(=O)c2cccc(C(=O)N(C)Cc3ccccc3Cl)c2)cc1 | -0.24
CCNC(=O)c1cccc(NC(=O)C2CCN(S(=O)(=O)c3cc(C(C)(C)C)ccc3C)CC2)c1 | 0.17
CC(NC(=O)COC(=O)c1ccc2c(c1)S(=O)(=O)c1ccccc1C2=O)C12CC3CC(CC(C3)C1)C2 (stereo not shown) | 0.17
CC(OC(=O)c1cccc(S(=O)(=O)Nc2ccc(F)cc2)c1)c1nc2ccccc2c(=O)[nH]1 (stereo not shown) | 0.02
O=C(C1=C(O)C(=O)N(CCCN2CCOCC2)C1c1ccco1)c1cc2ccccc2o1 (stereo not shown) | 0.02
NC(=O)c1ccc(COC(=O)c2cc3c(ccc4ccccc43)[nH]2)cc1 | 0.05
COc1ccc(N(C)S(=O)(=O)c2cccc(C(=O)Nc3ccc(Br)c(C(F)(F)F)c3)c2)cc1 | 0.62
Cc1sc2ncnc(N3CCC(C(=O)Nc4sc5c(c4C(N)=O)CCCC5)CC3)c2c1C | 0.16
Cc1ccc(-n2c(C)c(C)c3c(N)ncnc32)cc1 | 0.02
NC(=O)c1ccc(C(=O)OCC(=O)Nc2ccccc2-c2ccccc2)cc1 | -0.18
Cc1nc2cc(C(=O)Nc3ccc(NC(=O)N4CCCCCC4)cc3)ccc2n1C | -0.04
O=C(CCc1c[nH]c2ccccc12)Nc1ccc2nc[nH]c(=O)c2c1 | 0.26
COc1ccccc1NC(=O)c1ccc(NC(=O)COC(=O)C23CC4CC(CC(C4)C2)C3)cc1 | 0.42
CN(C(=O)Cc1ccc(NC(=O)NCc2ccc(-n3cncn3)nc2)cc1)c1ccccc1 | 0.08
CCCn1c(NC(=O)c2ccc3c(c2)CCC(=O)N3)nc2ccccc21 | 0.12
NC(=O)C1CCN(c2nc(CN3CCCCC3)nc3sc4c(c23)CCC4)CC1 | 0.07
Cc1nc(N2CCC(C(N)=O)CC2)c2c3c(sc2n1)CCC3 | 0.07
CC(=C/c1ccccc1)/C=N/NC(=O)c1cc(-c2ccc(C)cc2)n[nH]1 | 1.06

Compound | TSA(without NAD+) / Primary screening (TSA) / delta Tm (K)
COc1ccc(NC(=O)COc2ccc(C(=O)NCC34CC5CC(CC(C5)C3)C4)cc2OC)cc1 | -0.34
Cc1ccc(S(=O)(=O)N2CCN(C(=O)CSc3nnc(NCc4ccco4)s3)CC2)cc1 | 0.16
COc1ccc(NC(C)c2ccc(S(C)=O)cc2)cn1 (stereo not shown) | -0.18
CS(=O)(=O)c1ccc(NC(=O)c2ccccc2SCC(=O)NC23CC4CC(CC(C4)C2)C3)cc1 | -0.03
COc1ccc(N(C)S(=O)(=O)c2cccc(C(=O)Nc3cccc4ccccc34)c2)cc1 | -0.13
COc1ccc(N(C)S(=O)(=O)c2cccc(C(=O)Nc3cccc(Br)c3)c2)cc1 | 0.38
Cc1ccc2nc(-c3ccc(NC(=O)C(C)Cl)cc3)sc2c1 (stereo not shown) | 0.22
O=C(NCC1CCCO1)Nc1ccc(NC(=O)c2ccccn2)cc1 (stereo not shown) | 0.07
Cc1ccc(C23CC4CC(CC(C(=O)OC(C)C(=O)Nc5ccc(S(N)(=O)=O)cc5)(C4)C2)C3)cc1C (stereo not shown) | 0.48
N#Cc1cc(Br)ccc1NCC1(CCO)CCOC1 (stereo not shown) | -0.24
O=C(NC1(C(=O)N2CCN(C(=O)c3cnccn3)CC2)CCOC1)OCc1ccccc1 (stereo not shown) | -0.12
O=C1/C(=C/c2cnn(-c3ccccc3)c2)Oc2cc(O)ccc21 | 1.25
O=C(C1=C(O)C(=O)N(CCCN2CCOCC2)C1c1ccco1)c1ccc(F)cc1 (stereo not shown) | -0.08
CC(C)CC(=O)Nc1ccc(C(=O)COC(=O)CNC(=O)CC23CC4CC(CC(C4)C2)C3)cc1 | -0.04
Cn1c2ccccc2c2cc(S(=O)(=O)NCc3cccc(NC(=O)C4CC4)c3)ccc21 | -0.03
COc1ccc(NC(=O)C2=COCCO2)cc1S(=O)(=O)N1CCOCC1 | -0.13
O=C(CCc1ccc2c(c1)OCO2)N1CCc2[nH]c3ccccc3c2C1 | -0.15
O=C1/C(=C\c2cc(Br)cc(Br)c2O)CC/C1=C\c1cc(Br)cc(Br)c1O | 0.55
O=C(COC(=O)c1ccc(CNS(=O)(=O)c2ccc(F)c(Cl)c2)cc1)c1ccccc1 | -0.03
Cn1ncc2c(=O)n(CC(=O)N3CCCc4c(C(N)=O)cccc43)cnc21 | -0.18
COc1cc(C=C(C(=O)NCC2CCCO2)C(=O)NCC2CCCO2)ccc1OCC(=O)Nc1ccc(C)cc1 (stereo not shown) | -0.08
